Laboratory results reported in PubChem BioAssay AID1159580 (chemical genetic matrix, 2015).
Values joined by “and” are separate entries in the source; they are usually repeats but may differ in a detail not shown here. Identical values can stand only once. Among all 5,500 compounds or so, about 2,000 (36%) were called active. About 18% were inconclusive and are not listed. Rule as the data show it: active = normalized growth mostly below about 0.91 (no sharp cut-off); inconclusive = no clear call, values can overlap the other calls; inactive = mostly above about 0.92. Some of the results follow.

Test: chemical genetic growth profiling, strain panel (AID 1159580);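 also: tested at 20 µM; growth read once vehicle control cultures reached saturation at 30 °C; 1 = growth at the plate median or of vehicle wells; lower values mean less growth of the strain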
Conditions: S. cerevisiae deletion strains, growth OD

Measured: normalized growth

COc1cc2c(cc1OC)C1Cc3ccc(OC)c(OC)c3CN1CC2 (stereo unspecified)
inactive: locus YAL021C, strain ccr4, hits give low values 0.983 | locus YAL026C, strain drs2, hits give low values 0.972 | locus YAL030W, strain snc1, hits give low values 0.983 | locus YBL061C, strain skt5, hits give low values 0.976 | locus YBR009C, strain hhf1, hits give low values 0.972 | locus YBR021W, strain FUR4, hits give low values 0.981 | locus YBR023C, strain chs3, hits give low values 0.968 | locus YBR171W, strain sec66, hits give low values 0.965 | locus YBR229C, strain ROT2, hits give low values 0.985 | locus YBR231C, strain swc5, hits give low values 0.983 | locus YBR279W, strain paf1, hits give low values 0.983 | locus YCL011C, strain gbp2, hits give low values 0.985 | locus YCL016C, strain dcc1, hits give low values 0.999 | locus YCL029C, strain bik1, hits give low values 0.998 | locus YCL061C, strain MRC1, hits give low values 0.983 | locus YCL069W, strain vba3, hits give low values 0.955 | locus YCR088W, strain abp1, hits give low values 0.979 | locus YDL005C, strain med2, hits give low values 0.974 | locus YDL035C, strain GPR1, hits give low values 1 | locus YDL040C, strain nat1, hits give low values 0.987 | locus YDL074C, strain BRE1, hits give low values 0.989 | locus YDL101C, strain DUN1, hits give low values 1 | locus YDL134C, strain PPH21, hits give low values 1.03 | locus YDL185W, strain tfp1, hits give low values 0.984 | locus YDL192W, strain arf1, hits give low values 0.991 | locus YDR001C, strain nth1, hits give low values 0.984 | locus YDR069C, strain doa4, hits give low values 0.972 | locus YDR101C, strain arx1, hits give low values 0.988 | locus YDR137W, strain rgp1, hits give low values 0.967 | locus YDR159W, strain sac3, hits give low values 0.972 | locus YDR162C, strain NBP2, hits give low values 1.06 | locus YDR195W, strain ref2 0.955 | locus YDR297W, strain sur2, hits give low values 0.975 | locus YDR318W, strain mcm21, hits give low values 1 | locus YDR334W, strain swr1, hits give low values 0.965 | locus YDR335W, strain msn5, hits give low values 0.97 | locus YDR388W, hits give low values 0.985 | locus YDR392W, strain spt3, hits give low values 0.982 | locus YDR502C, strain sam2, hits give low values 1 | locus YEL003W, strain gim4, hits give low values 0.978 | locus YEL037C, strain rad23, hits give low values 0.982 | locus YEL061C, strain CIN8 (second series), hits give low values 0.95 | locus YEL061C, strain CIN8, hits give low values 1.02 | locus YER015W, strain faa2, hits give low values 0.984 | locus YER016W, strain bim1, hits give low values 0.97 | locus YER110C, hits give low values 0.982 | locus YER111C, strain swi4, hits give low values 0.973 | locus YER155C, strain BEM2 (second series), hits give low values 0.972 | locus YER155C, strain BEM2, hits give low values 0.988 | locus YER167W, strain BCK2, hits give low values 0.998 | locus YFR010W, strain ubp6, hits give low values 0.96 | locus YGL078C, strain dbp3, hits give low values 0.985 | locus YGL086W, strain mad1, hits give low values 0.955 | locus YGL167C, strain pmr1, hits give low values 0.978 | locus YGL173C, strain kem1, hits give low values 0.987 | locus YGL227W, strain vid30, hits give low values 0.979 | locus YGL240W, strain doc1, hits give low values 0.973 | locus YGL248W, strain PDE1, hits give low values 1.03 | locus YGL253W, strain hxk2, hits give low values 0.97 | locus YGR135W, strain pre9, hits give low values 1.01 | locus YGR252W, strain gcn5, hits give low values 1.01 | locus YHR013C, strain ard1, hits give low values 0.977 | locus YHR027C, strain rpn1, hits give low values 1 | locus YHR030C, strain SLT2, hits give low values 0.996 and 0.965 | locus YHR079C, strain IRE1 (second series), hits give low values 0.995 | locus YHR079C, strain IRE1, hits give low values 0.979 | locus YHR094C, strain hxt1, hits give low values 0.978 | locus YHR129C, strain ARP1, hits give low values 1 | locus YHR142W, strain chs7, hits give low values 0.976 | locus YHR200W, strain rpn10, hits give low values 0.992 | locus YIL066C, strain RNR3, hits give low values 1.02 | locus YIL073C, strain SPO22, hits give low values 1.05 | locus YIL125W, strain kgd1, hits give low values 1 | locus YIR030C, strain dcg1, hits give low values 0.987 | locus YJL092W, strain hpr5, hits give low values 0.952 | locus YJL095W, strain BCK1 (second series), hits give low values 0.975 | locus YJL095W, strain BCK1, hits give low values 1.04 and 0.988 | locus YJL115W, strain asf1, hits give low values 0.967 | locus YJL129C, strain trk1, hits give low values 0.956 | locus YJL134W, strain LCB3, hits give low values 0.983 | locus YJL154C, strain vps35, hits give low values 0.981 | locus YJL164C, strain tpk1, hits give low values 0.99 | locus YJL166W, strain qcr8, hits give low values 0.99 | locus YJL168C, strain set2, hits give low values 0.989 | locus YJL187C, strain SWE1 (second series), hits give low values 1.01 | locus YJR043C, strain POL32, hits give low values 1.01
